Shown are actives, neighbours in structure and some others; about 2.4% of the full set was active somewhere.
Cruzain inh Det: inhibitors of Trypanosoma cruzi cruzain with detergent; P25779; purified cruzain, Z-FR-AMC fluorescence, 0.01% Triton; Potency, µM, for inactives: max response, negative = inhibition, actives largely listed as inhibitors; 200,000 compounds, 0.43% hits; AID 1478;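 also: plate controls were neutral wells for no effect and buffer without enzyme for full effect; nearly all actives have a fitted effect of over 40% in size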
Target sequence (P25779 123-467 limits assumed): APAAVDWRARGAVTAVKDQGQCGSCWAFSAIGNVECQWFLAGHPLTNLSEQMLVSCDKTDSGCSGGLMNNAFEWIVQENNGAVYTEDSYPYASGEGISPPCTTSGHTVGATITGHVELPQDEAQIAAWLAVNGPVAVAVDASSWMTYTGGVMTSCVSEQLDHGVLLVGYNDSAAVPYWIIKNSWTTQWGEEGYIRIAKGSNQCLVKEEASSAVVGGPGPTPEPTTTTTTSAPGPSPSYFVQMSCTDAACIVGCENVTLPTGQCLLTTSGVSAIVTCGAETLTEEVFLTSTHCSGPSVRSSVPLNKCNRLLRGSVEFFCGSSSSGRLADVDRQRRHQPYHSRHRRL
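Z-FR-AMC hydrolysis (2 uM substrate) by cruzain (1.5 nM) monitored kinetically at ex 360/em 450 nm after 15 min room-temperature compound exposure; 0.01% Triton X-100, pH 5.5, 5 mM DTT.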
Cruzain noTriton: cruzain (T. cruzi) inhibition without detergent. Potency, µM, for inactives: max response, negative = inhibition, actives largely listed as inhibitors. purified cruzain, Z-FR-AMC fluorescence, no detergent. P25779. 200,000 compounds, 2.3% hits;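 also: plate controls were enzyme without inhibitor for no effect and buffer without enzyme for full effect; nearly all actives have a fitted effect of over 40% in size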
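Detergent-free condition (0.00005% Triton X-100) in acetate buffer pH 5.5 with DTT. 1.5 nM enzyme and compound were pre-mixed 15 min, then 2 uM Z-FR-AMC substrate added; reaction progress from fluorescence change between first and third reads (60 s).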
* hit, by the source's call; ? = inconclusive. Calls follow the shape of the dose curve; as a rule, active = well fitted curve in the direction sought with a large enough effect; inconclusive = small, poorly fitted or top-dose-only effect, or another doubt; inactive = no such curve, though single readings can be large; an effect the other way counts as inactive or inconclusive. Potency is read from the fitted curve at half-maximal effect.

SMILES | Cruzain inh Det | Cruzain noTriton
COc1ccc(N2CCN(CC(=O)Nc3nnc(-c4ccccc4)s3)CC2)cc1 | 1% | 25µM*
Cc1cccc(NC(=O)Cn2c(=O)n(Cc3ccc4c(c3)OCO4)c(=O)c3ccccc32)c1 | -6% | 20µM*
CCC1CCc2nc3sc(C(=O)Nc4cccc(F)c4)c(N)c3cc2C1 (configuration not stated) | -5% | 5µM*
COc1ccc(Nc2nc(Nc3ccc(OC)cc3OC)nc(N3CCOCC3)n2)c(OC)c1 | -3% | 4%
Cc1sc(NC(=O)Cc2ccc3c(c2)OCO3)nc1-c1ccc2c(c1)CCN2C(=O)c1ccccc1F | -1% | 7.9µM*
COc1ccccc1NC(=O)c1oc2ccccc2c1NC(=O)C1CCCCC1 | -1% | 2%
CN(c1ccccc1)S(=O)(=O)c1ccc(Cl)c(C(=O)Nc2nc3ccccc3[nH]2)c1 | -2% | ?
O=C(Nc1ccc(OCc2cc(=O)n3c4c(sc3n2)CCCC4)cc1)c1ccc(F)cc1 | 1% | 17%
Cc1ccc(Cl)cc1Nc1sc(C(=O)c2ccccc2)c(N)c1S(=O)(=O)c1ccccc1 | -2% | ?
CCCCCCOC(=O)C(C#N)c1nc2ccccc2nc1N1CCCCC1 (configuration not stated) | -2% | 25µM*
Cc1ccccc1-c1noc(CCC(=O)Nc2cccc(C)c2C)n1 | -3% | -13%
CCCCOc1ccc(CNC(=O)c2cnc3sc(N4CCCCCC4)nn3c2=O)cc1 | -1% | -5%
Cc1ccc(C)c(N2CCN(C(=O)Cn3c(C)c4cnn(-c5ccccc5)c(=O)c4c3C)CC2)c1 | -6% | 5%
O=C(/C=C/c1ccco1)NC(=S)Nc1ccc(O)c(-c2nc3ccccc3s2)c1 | 0% | 7.9µM*
O=C(Nc1cccc(-c2cn3ccccc3n2)c1)c1cc2ccccc2oc1=O | 3.5µM* | ?
CC1CCCC(C)N1C(=O)CSc1nnc(NC(=O)Cc2cccs2)s1 (configuration not stated) | 2% | 4%
O=C(Nc1ccccc1)c1ccc(-c2ccc(Br)cc2)o1 | -8% | -7%
Cc1ccc(NC(=O)COC(=O)C(CC(C)C)N2C(=O)C3CC=CCC3C2=O)c(C)c1 (configuration not stated) | 25µM* | 8%
CN1Cc2c(C(=O)OC(C)(C)C)ncn2-c2ccsc2C1=O | 0% | 3%
CCOC(=O)c1cc(S(=O)(=O)Nc2cc(OC)ccc2OC)[nH]n1 | 5% | 14%
CC(C)Oc1ccc(CNC(=O)c2ccc(NC(=O)c3nsc4ccccc34)cc2)cc1 | -2% | -18%
CC1=CC(C)(C)Nc2ccc(OC(=O)CCN3C(=O)c4ccccc4C3=O)cc21 | -14% | 9%
COC(=O)c1sc2cccc(F)c2c1S(=O)(=O)N1CCN(c2ccc(C)cc2C)CC1 | -6% | ?
Cc1ccc(C(=O)C(C(=O)/C=C/c2ccccc2)=C2SCCCS2)cc1 | -8% | 25µM*
Cc1ccc(Cl)cc1NC(=O)Cn1nnc2sc3c(c2c1=O)CCC(C(C)(C)C)C3 (configuration not stated) | -4% | 25µM*
SMILES | Cruzain inh Det | Cruzain noTriton
CCOC(=O)N1CCN(Cc2nc3cc(NC(=O)CC(C)C)ccc3n2C(C)C)CC1 | 1% | 8%
O=C(NCc1ccccc1Cl)C1CCCN(c2ncnc3onc(-c4ccc(F)cc4)c23)C1 (configuration not stated) | -5% | -10%
CC/C(=N/Nc1ccccc1Cl)c1cnnc(-c2ccccc2)n1 | -5% | -16%
CCc1ccc(NC(=O)CSC2=Nc3ccccc3C3=NC(CCC(=O)NCc4ccccc4OC)C(=O)N23)cc1 (configuration not stated) | -1% | 12%
CCOc1ccc(C2c3[nH]c4ccccc4c3CCN2C(=O)CSCc2ccc(F)cc2)cc1 (configuration not stated) | 2% | 10µM*
Cc1ccc(Cn2c(CN3CCC(C(=O)NCc4ccccc4C)CC3)cc3ccccc32)cc1 | -9% | 12%
CCc1cccc(C)c1Nc1c(-c2ccccc2)nc2sccn12 | -12% | -3%
Cc1ccc(-c2nnn(CC(=O)NCCC3=CCCCC3)n2)cc1 | 8% | ?
CCC1(C)Cc2nc3[nH]c(=S)n(-c4ccc(C)cc4)c(=O)c3cc2CO1 (configuration not stated) | 1% | 20µM*
COC(=O)c1c(NC(=O)CS(=O)(=O)c2ccc(C)cc2)sc2c1CCCCC2 | -8% | 2.5µM*
Cc1ccc(NC(=O)c2nnn(CC(=O)Nc3ccccc3)c2N)cc1C | 6% | ?
COc1ccc(Cl)cc1NC(=O)Cn1ccn(Cc2ccc(C)cc2)c(=O)c1=O | -7% | ?
COC(=O)c1sc(N)c(C(=O)OC)c1COC(=O)[C@@H](NS(=O)(=O)c1cccc(Cl)c1)C(C)C | -8% | 10%
Cc1ccc2oc(-c3ccc(C)c(NC(=O)/C=C/c4ccco4)c3)nc2c1 | -2% | -11%
CCC(CC)C(=O)Nc1cccc(-c2nc3cccnc3s2)c1 | -5% | -14%
O=C(Nc1ccncc1)c1cn(-c2ccccc2)nc1-c1cccs1 | -4% | -8%
COc1ccc(OC)c(S(=O)(=O)NCc2ccccc2)c1 | -2% | -2%
COc1cccc(/C=N/NC(N)=S)c1OCc1cccc(Cl)c1 | -24% | 5µM*
Cc1nc(SCC(=O)Nc2ccccc2C(F)(F)F)c(C#N)c(C)c1CC(=O)c1ccc(Br)cc1 | -1% | -12%
CCOC(=O)c1c(-c2ccc(C)cc2)csc1NC(=S)NC(=O)c1ccccc1 | 1% | 25µM*
CCN(C(=O)CSc1nc2ccccc2n1Cc1cc(C)ccc1C)c1ccccc1 | -1% | 9%
CS(=O)(=O)N1CCc2cc(-c3csc(NC(=O)Cc4cccs4)n3)ccc21 | 3% | 20µM*
CCOc1ccc(-c2nnn(CC(=O)NCc3ccc(OC)cc3)n2)cc1OCC | 0% | 24%
CCc1cc[n+](/C(C(=S)Nc2cccc(C)c2)=C(/[O-])c2ccc(C)c([N+](=O)[O-])c2)cc1 | -9% | -21%
CCOC(=O)c1sc2ccccc2c1S(=O)(=O)N1CCN(c2ccccc2)CC1 | -4% | 32µM*
SMILES | Cruzain inh Det | Cruzain noTriton
CCCCCC(=O)/C=C/[C@@H]1[C@@H](C/C=C\CCCC(=O)O)[C@@H](O)C[C@H]1O | 3% | -2%
COc1ccc(C(C(=O)NC2CCCC2)N(C(=O)c2snc(-c3ccc(F)cc3)c2N)c2ccccc2)cc1 (configuration not stated) | 7% | 7.9µM*
COc1cccc(CN2C(=O)C3(SCC(=O)N3c3ccc(C(C)C)cc3)c3ccccc32)c1 (configuration not stated) | -6% | ?
CC(C)CC(NC(=O)C(Cc1ccc(OCc2ccccc2)cc1)NC(=O)OC(C)(C)C)C(N)=O (configuration not stated) | -1% | -2%
O=C(Nc1ccc(Cl)cc1)Nc1nnc(CSCc2ccc(Cl)cc2)s1 | 1% | 5µM*
CC(=O)Nc1sc(NC(=O)c2ccccc2)nc1-c1cccs1 | 0% | -5%
CCCCCCSc1nc(N)c2c3c(sc2n1)CCCC3C (configuration not stated) | -5% | -26%
Cc1ccc(NC(=O)Cn2c(=O)n(CCC(=O)NCc3ccccc3Cl)c(=O)c3ccccc32)cc1 | 9% | 21%
Cc1ccc(NC(=O)CSc2nnc(-c3ccco3)c(-c3ccco3)n2)cc1 | 25µM* | 10µM*
Cc1cc2oc(=O)cc(CN3CCN(C/C=C/c4ccccc4)CC3)c2cc1O | -1% | -21%
CCOC(=O)c1c(-c2ccccc2)oc2cc(Br)c(OCc3ccccc3)cc12 | 0% | 3%
CCOC(=O)c1c(-c2cccc([N+](=O)[O-])c2)csc1NC(=O)CCCOc1ccccc1 | -4% | 32µM*
O=C(Nc1nc2ccc(Cl)cc2s1)c1ccc(S(=O)(=O)N2CCCC2)cc1 | -3% | -3%
CCc1cc2c(=O)[nH]c(Cc3ccc(Cl)cc3)nc2s1 | 5% | -10%
COc1cc2cc(C(N)=O)c(N)nc2cc1OC | 28µM* | 16µM*

Screens (PubChem BioAssay)
